Experimental findings from PubChem BioAssay (NCI) are described below.

Compounds without any hit were thinned out: in the full panel of roughly 79,000, 15% have a hit. Values without a mark were called inactive. Activity calls are given as the source filed them. Cut-off read from the data, not from the text of the source: active = growth inhibition above about 70%; inactive = the rest.

Assay [1] can be described thus: NCI Yeast Anticancer Drug Screen. Data for the rad50 strain (AID 155).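 Note: 0% = growth of vehicle-only cultures of the same strain.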 The settings on record: S. cerevisiae rad50 strain growth inhibition; at 50.0 µM; active compounds read high. The procedure, abridged:
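Growth of the mutant yeast was measured after compound exposure and referenced to vehicle-treated cultures.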

Assay [2] can be described thus: NCI Yeast Anticancer Drug Screen. Data for the mec2-1 strain (AID 157). Conditions: S. cerevisiae mec2-1 strain, at 50.0 µM, active compounds read high. The procedure, abridged: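 mec2-1 yeast strain, carrying an alteration in DNA damage repair or cell cycle control, was exposed to compounds; growth inhibition was measured relative to vehicle-treated controls.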
A short description of assay [3]: NCI Yeast Anticancer Drug Screen. Data for the sgs1 mgt1 strain (AID 161).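 Note: 0% = growth of cultures given vehicle only.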 Conditions: S. cerevisiae sgs1 mgt1 strain, at 50.0 µM, active compounds read high. A digest of the protocol:
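Percent growth inhibition was derived by comparing compound-exposed mutant yeast with vehicle-exposed cultures. The strain carries alterations in DNA damage repair.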

Assay [4] in a line: NCI Yeast Anticancer Drug Screen. Data for the cln2 rad14 strain (AID 165).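 Note: 0% = growth equal to vehicle treated cultures.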 The settings on record: S. cerevisiae cln2 rad14 strain, at 50.0 µM, active compounds read high. A digest of the protocol: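 Yeast carrying cln2 and rad14 alterations (cell cycle control and DNA damage repair) were exposed to compounds. Growth inhibition was measured against vehicle-treated controls.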
The nature of assay [5]: NCI Yeast Anticancer Drug Screen. Data for the bub3 strain (AID 167). Conditions: S. cerevisiae bub3 mutant strain, at 50.0 µM, active compounds read high. The procedure, abridged: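 Whole-cell yeast assay. The mutant strain was incubated with compounds, and growth inhibition was determined by comparison with vehicle-treated cells.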
Assay [6] can be described thus: NCI Yeast Anticancer Drug Screen. Data for the mlh1 rad18 strain (AID 175). The settings on record: S. cerevisiae mlh1 rad18 strain growth inhibition; at 50.0 µM; active compounds read high. The procedure, abridged: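 Growth inhibition of the yeast strain was measured after compound exposure and expressed relative to vehicle-treated controls. The strain carries defined defects in DNA damage repair.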

On to `CNC(=S)n1ncnc1N`, for which the growth inhibition in assay [1] was 11%; in assay [2] it was -5.95%; in assay [3], -2.9%; in assay [4], -17.8%; in assay [5], -3.75%; in assay [6], 8.25%.
For the compound `COc1cc(Cl)ccc1NC(=O)COc1ccc(Cl)cc1`, the growth inhibition was 4.55% in assay [1]; 0.5% in assay [2]; -12.8% in assay [3]; -3.6% in assay [4]; 20% in assay [5]; -17.1% in assay [6].
Turning to `CC(=O)Nc1ccc2c(c1)Cc1cc(NC(C)=O)c(Cl)cc1-2`, the growth inhibition in assay [1] is 3.15%; in assay [2] it was 11.9%; in assay [3], -1.45%; in assay [4], 7.95%; in assay [5], -2.35%; in assay [6], -1.2%.
Consider `COC(=O)C1=C(C)C=C(N2CCOCC2)C(C(=O)OC)C1c1ccccc1` (centres undefined), for which the growth inhibition in assay [1] is -0.85%; in assay [2] it was -16.2%; in assay [3], -11.4%; in assay [4], -3.1%; in assay [5], -1.55%; in assay [6], 9%.
For `O=C(Cl)/C=C/c1ccccc1`, the growth inhibition in assay [1] is 37.1%; in assay [2], 15.5%; in assay [3] it was 27.9%; in assay [4], -29.1%; in assay [5], 23.9%; in assay [6], 34.9%.
`COc1cc2c(cc1OC)C(c1ccccc1CCCCl)=NCC2`: the growth inhibition in assay [1] was 6.4%; in assay [2], -4%; in assay [3] it was -25.1%; in assay [4], 10.8%; in assay [5], -27.5%; in assay [6], -44.7%.
For the compound `CCCN=C(N)NC#N`, the growth inhibition was 16.9% in assay [1]; 0.8% in assay [2]; -2.4% in assay [3]; 7.85% in assay [4]; -16.6% in assay [5]; 15.1% in assay [6].
Turning to `CCCC(=O)CC(C)C(=O)C(=O)NC12CC3CC(CC(C3)C1)C2` (centres undefined), the growth inhibition in assay [1] is 14.6%; in assay [2], 8.35%; in assay [3], 13.4%; in assay [4] it was 20.2%; in assay [5] it was 4.4%; in assay [6], 30.3%.
In the case of `O=C1/C(=C/c2ccc3c(c2)CCC3)Cc2cc3c(cc21)CCC3`, the growth inhibition was -10% in assay [1]; 11.7% in assay [2]; -23.4% in assay [3]; 21.4% in assay [4]; -1.15% in assay [5]; 4.75% in assay [6].
On to `O=C(CN1C(=O)c2cccc3c(Br)ccc(c23)C1=O)c1ccc(Cl)cc1`, for which the growth inhibition was -14.2% in assay [1]; -12.7% in assay [2]; 5.85% in assay [3]; 5% in assay [4]; 6.8% in assay [5]; 13.6% in assay [6].
As for `CN(CO)N=Nc1ccc(C(F)(F)F)cc1`, the growth inhibition was -6.05% in assay [1]; -0.65% in assay [2]; -10% in assay [3]; -14.2% in assay [4]; 13.2% in assay [5]; 19.8% in assay [6].
As to `CN(C)c1ccc2c(SCC(=O)OCC(=O)C3(O)CCC4C5CCC6=CC(=O)C=CC6(C)C5C(O)CC43C)c3ccc(N(C)C)cc3nc2c1` (centres undefined), the growth inhibition in assay [1] was 42.6%; in assay [2], 45.4%; in assay [3] it was 57.2%; in assay [4], 60%; in assay [5], 42.2%; in assay [6], 60.9%.
On to `COc1ccc2c(c1)CCc1nc(N)nc(N)c1-2`, for which the growth inhibition in assay [1] is -3.9%; in assay [2] it was 4.1%; in assay [3] it was -14.2%; in assay [4] it was -40.5%; in assay [5], -16.1%; in assay [6], 11.8%.
Consider `CCOC(=O)CC(C(=O)OCC)C(C(=O)OCC)C(=O)OCC` (centres undefined), for which the growth inhibition is 41.9% in assay [1]; -4.1% in assay [2]; 19.6% in assay [3]; 3.4% in assay [4]; 29.8% in assay [5]; 13.6% in assay [6].
Turning to `O=c1[nH]c2cc(Cl)ccc2nc1C1=C(O)c2ccccc2C1`, the growth inhibition was 32% in assay [1]; 12.7% in assay [2]; 23.6% in assay [3]; 3.35% in assay [4]; 6.7% in assay [5]; 30.6% in assay [6].
As to `CCC(C(O)c1ccc(Cl)cc1)C(O)(C(F)(F)F)C(F)(F)F` (centres undefined), the growth inhibition in assay [1] is 99.4% (active); in assay [2] it was 99.5% (active); in assay [3], 99.6% (active); in assay [4], 99.5% (active); in assay [5] it was 99.3% (active); in assay [6] it was 99.4% (active).
As to `Cc1ccc(C(=O)/C=C\c2ccc(Cl)c(Cl)c2)cc1`, the growth inhibition was -14.9% in assay [1]; -5.8% in assay [2]; 23.3% in assay [3]; -5.5% in assay [4]; 35.7% in assay [5]; 5.6% in assay [6].
As to `CCc1cc(C(C)(C)C)cc(C(C)(C)C)c1O`, the growth inhibition in assay [1] is 23.6%; in assay [2], 18.4%; in assay [3], -5.75%; in assay [4] it was 6.05%; in assay [5], 21.4%; in assay [6], 2.2%.
Consider `Cc1ccc(O)c(C(=O)C[n+]2ccccc2)c1`, for which the growth inhibition in assay [1] was -12.8%; in assay [2], -9.65%; in assay [3] it was -1.25%; in assay [4], 1.2%; in assay [5], 0.1%; in assay [6], -0.55%.
Regarding `C=C(Cl)C(Br)(CCl)CCC(Cl)C(C)C` (centres undefined) (tested in a mixture with another compound), the growth inhibition in assay [1] was 85% (active); in assay [2], 86.3% (active); in assay [3] it was 91% (active); in assay [4] it was 91.5% (active); in assay [5] it was 90.7% (active); in assay [6], 73.8% (active).
`FC(F)(F)C(F)(F)C(F)(F)C(F)(F)C(F)(F)C(F)(F)C(F)(F)c1noc(C(F)(F)C(F)(F)C(F)(F)C(F)(F)C(F)(F)C(F)(F)C(F)(F)F)n1`: the growth inhibition in assay [1] was -0.55%; in assay [2], 6.5%; in assay [3], -5.4%; in assay [4], -5.25%; in assay [5], 0.85%; in assay [6] it was 17.4%.
`CSS(=O)(=O)C(c1ccccc1)c1ccccc1`: the growth inhibition in assay [1] was -14.6%; in assay [2], 2.55%; in assay [3], -2.1%; in assay [4], -2.45%; in assay [5], 60.2%; in assay [6], -14.8%.
In the case of `CN1C(=O)C(O)Nc2ncncc21` (centres undefined), the growth inhibition in assay [1] was -5.15%; in assay [2] it was -19.9%; in assay [3], -4.55%; in assay [4], -45.7%; in assay [5] it was 2.45%; in assay [6], -33.2%.
With `C/C(CC(=O)N1CCCCC1)=N\NC(N)=S`, the growth inhibition in assay [1] was -6.95%; in assay [2], -9.45%; in assay [3], -18.9%; in assay [4], -10.5%; in assay [5] it was 2.2%; in assay [6], -18.2%.
For `O=C(O)Cn1cnc2c(=O)[nH]c(Nc3ccccc3)nc21`, the growth inhibition was 24.4% in assay [1]; 9.1% in assay [2]; 34.9% in assay [3]; 5.35% in assay [4]; 15.5% in assay [5]; -17.1% in assay [6].
Regarding `CN(CCCO)CCCO`, the growth inhibition in assay [1] is 5.9%; in assay [2], -2.4%; in assay [3], 0.7%; in assay [4] it was 3.35%; in assay [5] it was 1.85%; in assay [6], -0.85%.
With `CC(C)Oc1c(NCCO)c2cc(Cl)ccc2oc1=O`, the growth inhibition in assay [1] is -3.5%; in assay [2], 10.9%; in assay [3], 20.5%; in assay [4] it was -66.2%; in assay [5], -1.1%; in assay [6] it was -12.1%.
With `COc1ccc(N2C(=O)C3c4[nH]c5ccccc5c4C4CCC(C(C)(C)C)CC4C3C2=O)c(C)c1` (centres undefined), the growth inhibition in assay [1] is 11.9%; in assay [2], 1.95%; in assay [3], 14.7%; in assay [4], 17.1%; in assay [5], -2.45%; in assay [6] it was 17.1%.
On to `CCOP(=O)(OCC)OCCCCn1cnc2c1c(=O)n(C)c(=O)n2C`, for which the growth inhibition in assay [1] was -32%; in assay [2] it was -9.4%; in assay [3], -15.7%; in assay [4], -38%; in assay [5] it was -2.65%; in assay [6] it was -3.1%.
Take `Cc1ccc(S(=O)(=O)NC(=O)NCc2cccc(Cl)c2)cc1`: the growth inhibition was -0.3% in assay [1]; 28.2% in assay [2]; 19.8% in assay [3]; -15.6% in assay [4]; 13.9% in assay [5]; 6.3% in assay [6].
Take `c1ccc2c(c1)CCOC2`: the growth inhibition in assay [1] is -0.4%; in assay [2] it was 5.9%; in assay [3] it was 3.45%; in assay [4], 6.5%; in assay [5], 8.55%; in assay [6], -3.1%.
In the case of `O=c1cc(N2CCOCC2)n2c(ccc3ccccc32)n1`, the growth inhibition in assay [1] is -17.9%; in assay [2], -2.4%; in assay [3], -10.4%; in assay [4], 13.2%; in assay [5], 22%; in assay [6], -2.6%.
As to `CCCCNCC#N`, the growth inhibition in assay [1] is 20.4%; in assay [2], -10.7%; in assay [3], -0.85%; in assay [4], 7.4%; in assay [5] it was 5.15%; in assay [6], 3.95%.
As for `COC(=O)C[CH2][Ge]([CH3])([CH3])[S]c1ccccc1`, the growth inhibition in assay [1] is 52.9%; in assay [2], 27.1%; in assay [3], 34.1%; in assay [4], 4.3%; in assay [5] it was 15.4%; in assay [6], 18.1%.
With `CCOC(=O)Nc1cc2c(c(N)n1)N=C(c1ccc(Cl)cc1Cl)CN2`, the growth inhibition in assay [1] was 33.4%; in assay [2], -29.5%; in assay [3], 25.6%; in assay [4], -5.1%; in assay [5], -6%; in assay [6] it was -8.45%.
In the case of `Cc1nc(C)c(C(=O)NNC(=O)Cc2ccccc2)cc1C(=O)NNC(=O)Cc1ccccc1`, the growth inhibition is -32% in assay [1]; 1.35% in assay [2]; -0.9% in assay [3]; 15.5% in assay [4]; -5.55% in assay [5]; -32.4% in assay [6].
In the case of `CC(=O)Nc1ccccc1N`, the growth inhibition was 15.4% in assay [1]; 14.9% in assay [2]; -2.85% in assay [3]; 4.6% in assay [4]; -14.3% in assay [5]; 14.5% in assay [6].
`CC(C)CC([N+](C)(C)C)P(=O)([O-])O` (centres undefined): the growth inhibition in assay [1] was -4.4%; in assay [2] it was 1.6%; in assay [3], -4.7%; in assay [4] it was -9.2%; in assay [5], 20.9%; in assay [6], -3.5%.
For `Cc1ccc(S(=O)(=O)N/N=C/C(C)c2cccnc2)cc1` (centres undefined), the growth inhibition in assay [1] was -9%; in assay [2], 6.8%; in assay [3] it was 4%; in assay [4] it was 13.6%; in assay [5] it was 5.9%; in assay [6], 7.05%.
